Hit rate of the full screen: of about 59,000 compounds, about 6,500 (11%) were called active. Roughly 15% stayed inconclusive and do not appear here. No stated cut-off is given here; in the data, active means max dye-equivalent concentration above about 10 nM; inconclusive means mostly about 1.1 nM to 9.6 nM; inactive means weaker than that. Many of the other results were omitted from the sample, so actives are more common in it than they were. Where a structure was tested more than once in an assay, its records may differ in their call.

This assay can be described thus: qHTS Assay for Spectroscopic Profiling in A350 Spectral Region. The following applies: Compound autofluorescence, 340/450 nm, Alexa 350 dye-equivalents; hits give high values.
Regarding `Cc1ccc(C(=O)Nc2ccccc2C(=O)NC2CCCCC2)cc1S(=O)(=O)N1CCOCC1`, the max dye-equivalent concentration result was “inactive”. `COc1ccc(C(=O)Cn2nnc(-c3ccc(N4CCOCC4)cc3)n2)cc1OC`: the max dye-equivalent concentration result was “inactive”.

For `O=C(Nc1c[nH]c(=O)[nH]c1=O)Oc1ccccc1`, the max dye-equivalent concentration entry is “inactive”. Still for that read-out and setting: with `CC1=C(C(=O)Nc2ccc(Cl)cc2)C(c2ccco2)NC(=O)N1` (centres undefined) the entry was “inactive”. On the same count and under the same terms, with `Fc1ccc(Cn2nnnc2C(c2cccs2)N2CCCCCC2)cc1` (centres undefined) the entry was “inactive”; with `Cn1c2ccccc2c2c(C(=O)N3CCN(c4ccc(F)cc4)CC3)cn(C3CCCC3)c(=O)c21`, 13 nM (active). On to `O=C(OCc1cc2ccccc2[nH]c1=O)c1cccnc1`, for which the max dye-equivalent concentration entry is “inactive”. The same measure, in the same setting: the same measure for `COc1ccccc1-c1nnc(SCC(=O)Nc2ccccc2)o1`: “inactive”; for `CCc1c(C)nc2ncnn2c1N1CCC(C(=O)NCc2ccc3c(c2)OCO3)CC1`: “inactive”; for `Cc1cccc(N2CCN(C(=O)C3CCN(S(=O)(=O)c4cnc[nH]4)CC3)CC2)c1C`: “inactive”. As for `ClC(Cl)(Cl)C(N1CCN(c2ccccc2)CC1)N1CCN(c2ccccc2)CC1`, the max dye-equivalent concentration result was “inactive”. With `O=C(CSc1nnc(-c2ccncc2)n1C1CCCCC1)Nc1ccccc1`, the max dye-equivalent concentration result is “inactive”. Same read-out and setting: the same measure for `CCCc1cc(=O)oc2c(C)c(O)c(CN3CCCCC3)cc12`: 8800 nM (active); for `O=C(CC1OC(=O)c2ccccc21)NC1CCCCC1` (centres undefined): “inactive”. On to `COc1ccccc1CNc1nc(-c2c(C)noc2C)nc2ccccc12`, for which the max dye-equivalent concentration entry is “inactive”. Still for that read-out and setting: the same measure for `COc1ccc(C(=O)n2nc(-c3ccc(Cl)cc3)nc2N)cc1OC`: “inactive”; for `CCC(=O)c1ccc(OCC(O)CN2CC(C)OC(C)C2)cc1` (centres undefined): “inactive”; for `CC(NC(=O)CSc1nc2c(cc1C#N)CN(C)CC2)c1ccccc1` (centres undefined): 26 nM (active). As for `C=CCn1c(SCc2cc(C(=O)OC)c(C)o2)nnc1-c1ccncc1`, the max dye-equivalent concentration result was “inactive”.

On to `FC(F)(F)c1cccc(Nc2ncnc3ccccc23)c1`, for which the max dye-equivalent concentration result was “inactive”. On the same count and under the same terms, the same measure for `CN1CCN(CC(=O)C23CC4CC(CC(C4)C2)C3)CC1`: “inactive”. The same measure, in the same setting: the same measure for `COc1ccc(C2OC(=O)CC2C(=O)NC(C)C)cc1` (centres undefined): “inactive”.

With `CC(C)Oc1ccc(C2NC(=O)NC2=O)cc1` (centres undefined), the max dye-equivalent concentration entry was “inactive”. On the same count and under the same terms, with `COc1ccc2c(CC(=O)Nc3nnc(C4CC4)s3)coc2c1` the figure was 12 nM (active); with `COCCn1c(C)cc(C(=O)CSc2ncnc3sc4c(c23)CCC4)c1C`, “inactive”. Regarding `CCOc1ccccc1C(=O)NCc1ccco1`, the max dye-equivalent concentration result was “inactive”. `CCOCCN(C=O)c1cccc(OC)c1`: the max dye-equivalent concentration entry was “inactive”. With `CC(C)c1nc2oc3c(N4CCN(C)CC4)ncnc3c2c2c1CCC2`, the max dye-equivalent concentration entry is “inactive”. Turning to `Cn1c(=O)c2c(nc(N3CCCCCC3)n2CC(O)COc2ccc(Cl)cc2)n(C)c1=O` (centres undefined), the max dye-equivalent concentration is 49 nM (active). Take `CCOc1ccccc1Nc1nnc(SCC(=O)Nc2cc(C)on2)s1`: the max dye-equivalent concentration entry is “inactive”. On to `CC1(CCC(=O)OC2CCCCC2)OCCO1`, for which the max dye-equivalent concentration result is “inactive”.

`O=C(c1ccccc1)c1cccn1CC(=O)N1CCN(c2ccc(F)cc2)CC1`: the max dye-equivalent concentration entry was “inactive”. As for `C=CCn1c(COc2ccccc2C)nnc1SCC(=O)O`, the max dye-equivalent concentration entry was “inactive”. On to `COCCNc1ncnc2ccc(-c3cccnc3)cc12`, for which the max dye-equivalent concentration result is “inactive”. On the same count and under the same terms, the same measure for `O=C(NCCCNC(=O)NC1CCCCC1)NC1CCCCC1`: “inactive”; for `CCNc1nc(NCC)nc(N(C)n2cnnc2)n1`: “inactive”. Turning to `CCCN1C2=C(C(=O)CCC2)C(c2ccc(O)c(Br)c2)C2=C1CCCC2=O`, the max dye-equivalent concentration was 81 nM (active). Still for that read-out and setting: with `CC(=O)OC(C(=O)NC1CCCCC1)c1ccccc1` (centres undefined) the entry was “inactive”. The same measure, in the same setting: with `Cc1cc(N2CCN(Cc3ccc4c(c3)OCO4)CC2)n2ncnc2n1` the entry was “inactive”; with `O=C(Nc1ccc(F)cc1)c1cccnc1N1CCOCC1`, “inactive”. On to `Cc1nc2nc3c(cn2n1)C(=O)CC(c1ccccc1)C3` (centres undefined), for which the max dye-equivalent concentration result was “inactive”. Still for that read-out and setting: the same measure for `CCc1ccccc1NC(=O)CSc1nnc([C@@H](NC(=O)OC(C)(C)C)C(C)C)o1`: “inactive”; for `CCOc1ccc(-c2nnc3ccc(SC)nn23)cc1`: 12 nM (active); for `Cc1ccc(C(=O)COc2cccc(NC(=O)c3ccco3)c2)cc1`: “inactive”. Turning to `COc1ccc(Cl)cc1NC(=O)C1CC(=O)N(c2ccc(F)cc2)C1` (centres undefined), the max dye-equivalent concentration result was “inactive”. As for `CC(=O)N1CSCC1C(=O)O` (centres undefined), the max dye-equivalent concentration result was “inactive”. Same read-out and setting: with `CC(=O)Nc1cccc2c1[n+]([O-])c(C)c(C)[n+]2[O-]` the entry was “inactive”. Turning to `O=C(CC1N=C2c3ccccc3N=C(SCc3ccccc3Cl)N2C1=O)NCc1ccco1` (centres undefined), the max dye-equivalent concentration was 17 nM (active). The same measure, in the same setting: the same measure for `CC(C)C(NC(=O)OCc1ccccc1)C(=O)OCC(=O)N1C(C)CCCC1C` (centres undefined): 48 nM (active); for `O=C(Nc1ccc(S(=O)(=O)N2CCCCC2)cc1)c1cnccn1`: “inactive”; for `Cc1ccccc1NC(=O)Cc1nnc(SCC(=O)N2CCN(c3ccccc3)CC2)n1C`: “inactive”.

As for `O=C(CCCN1C(=O)CCC1=O)Nc1ccc(Cl)c(C(F)(F)F)c1`, the max dye-equivalent concentration result was “inactive”. Same read-out and setting: the same measure for `CCOc1ccccc1NC(=O)CCN1CCN(S(=O)(=O)c2ccc(OC)cc2)CC1`: “inactive”; for `CC1(C)CC(=O)NC=C(c2ccccc2)C1`: “inactive”.

On to `Clc1cccc(Cl)c1Cn1nnc(-c2cccs2)n1`, for which the max dye-equivalent concentration result is “inactive”. On the same count and under the same terms, with `c1csc(CN2CCN(Cc3cccs3)C2c2cccs2)c1` the entry was “inactive”; with `O=C1c2oc3ccc(Br)cc3c(=O)c2C(c2cccc(F)c2)N1CCO` (centres undefined), “inactive”. The same measure, in the same setting: the same measure for `CCOC(=O)c1cc(NC(=O)c2cccnc2)cc(C(=O)OCC)c1`: “inactive”. Regarding `Cc1cccc(N2CCN(S(=O)(=O)c3ccc4c(c3)c(=O)n(C)c(=O)n4C)CC2C)c1` (centres undefined), the max dye-equivalent concentration result was “inactive”.

For `O=C(O)Cc1ccc(-c2ccccc2)cc1`, the max dye-equivalent concentration is 47 nM (active) and the outcome was inactive. `COC(=O)COc1ccc(S(=O)(=O)N2CCOCC2)cc1`: the max dye-equivalent concentration entry is “inactive”.

With `CCCN1Cc2cccc(C(=O)NCc3ccccc3)c2C1=O`, the max dye-equivalent concentration result is “inactive”. For the compound `COc1ccccc1N1CCN(C(=O)c2ccc(S(=O)(=O)N3CCCCC3)cc2)CC1`, the max dye-equivalent concentration result is “inactive”. Same read-out and setting: with `O=C(N1CCOCC1)N1CCOCC1` the entry was “inactive”; with `COCCn1nnnc1C(c1cc2ccc(OC)cc2[nH]c1=O)N1CCc2ccccc2C1` (centres undefined), 18 nM (active). As for `CCS(=O)(=O)n1nc(-c2ccccc2)nc1SCc1ccccc1`, the max dye-equivalent concentration result was “inactive”. In the case of `COCc1nc2ccccc2n1Cc1ccccc1Br`, the max dye-equivalent concentration entry is “inactive”. For the compound `COCCOC(=O)C1=C(C)NC(=O)CC1c1cc2c(cc1Br)OCO2` (centres undefined), the max dye-equivalent concentration result is “inactive”. As for `COc1ccc(S(=O)(=O)N2CCN(C(=O)c3cccs3)CC2)cc1OC`, the max dye-equivalent concentration was 3700 nM (active). The same measure, in the same setting: with `Cc1cccc(NC(=O)CSc2nc3c(c(=O)[nH]2)CCC3)c1C` the entry was “inactive”; with `CCCSc1nc2c(c(=O)n(C)c(=O)n2C)n1Cc1ccc(C)cc1`, “inactive”. On the same count and under the same terms, with `C[C@@H]1C[C@H]2[C@@H]3C[C@H](F)C4=CC(=O)C=C[C@@]4(C)[C@]3(F)[C@H](O)C[C@]2(C)[C@@]1(O)C(=O)CO` the entry was “inactive”; with `Oc1cc2c(cc1O)CN(C(=S)NCCc1ccc(Cl)cc1)CCC2`, “inactive”. Turning to `Cc1cc(Cl)c(S(=O)(=O)NCC2CCCO2)cc1OCC(N)=O` (centres undefined), the max dye-equivalent concentration result was “inactive”. On the same count and under the same terms, with `Cc1cc(C)n(-c2ccc(Cl)c(C(=O)O)n2)n1` the entry was “inactive”; with `CC(=O)OCC(=O)[C@@]1(O)CC[C@@H]2[C@H]3CCC4=CC(=O)C=C[C@]4(C)[C@]3(F)[C@@H](O)C[C@@]21C`, “inactive”; with `Cc1cc2ccccc2n2c(SCC(=O)N3CCN(C(=O)c4ccco4)CC3)nnc12`, “inactive”. Regarding `COC(=O)c1cnn2c(C(F)(F)F)cc(-c3ccco3)nc12`, the max dye-equivalent concentration was 870 nM (active). With `CCCCOC(=O)c1[nH]c(C)c(C(=O)OC)c1C`, the max dye-equivalent concentration was 450 nM (active). In the case of `Cc1cccc(-n2nc3c(c2NC(=O)c2ccc(Br)o2)CSC3)c1C`, the max dye-equivalent concentration result was “inactive”. On the same count and under the same terms, with `CN(C)C(=O)c1ccc(-c2cncnc2NC2CCNCC2)cc1` the entry was “inactive”; with `CC(C)C(=O)N1c2ccccc2NC2=C(C(=O)CCC2)C1c1ccc(N(C)C)cc1` (centres undefined), “inactive”; with `COCCNc1cc(-c2c(C)noc2C)ncn1`, 14 nM (active). Take `CC(C)c1cc(CN(C)C)c(O)c(C(C)(C)C)c1`: the max dye-equivalent concentration entry was “inactive”.

For `O=S(=O)(NCc1cccnc1)c1ccc(Br)s1`, the max dye-equivalent concentration entry was “inactive”.

In the case of `O=S(=O)(c1cccs1)N1CCN(Cc2ccccc2)CC1`, the max dye-equivalent concentration entry was “inactive”. With `COCCNC(=O)c1snc2ccc(Cl)cc12`, the max dye-equivalent concentration is 46 nM (active). Still for that read-out and setting: with `CCCc1nc(-c2ccccc2O)n(-c2ccccc2)n1` the entry was “inactive”; with `COCCn1c(=O)[nH]c2cc(C(=O)NCc3cccnc3)ccc2c1=O`, 38 nM (active); with `Cc1cccc(C)c1NC(=O)CCCSc1nnc(-c2ccco2)n1-c1ccccc1`, “inactive”.

Turning to `O=C(NCc1ccccn1)c1cnc2sccn2c1=O`, the max dye-equivalent concentration result is “inactive”. Still for that read-out and setting: with `CC(C)NC(=O)N1CC[C@@]2(CCCN(C(=O)c3cccc(F)c3)C2)C1` the entry was “inactive”. The same measure, in the same setting: the same measure for `CCCCNC(=O)CSc1nnc(-c2ccco2)n1C`: “inactive”; for `Cc1nn(-c2ccccc2)c(C)c1C(=O)OCC(=O)NC(=O)NC1CCCCC1`: “inactive”.

With `CN(C)c1ccc(CNC23CN4CN(CN(C4)C2)C3)cc1`, the max dye-equivalent concentration entry was “inactive”. For the compound `CCOC(=O)c1c(C)oc2ccc(OCC(=O)N(CC)CC)cc12`, the max dye-equivalent concentration entry was “inactive”. Still for that read-out and setting: the same measure for `CCOC(=O)c1c(C(C#N)C#N)cc(C)nc1C`: “inactive”; for `CS(=O)(=O)Nc1cccc(-c2cncnc2Nc2ccccc2)c1`: “inactive”; for `CCC1=C(C(=O)OC)C(c2cc(OC)ccc2OC)C(C#N)=C(N)O1` (centres undefined): “inactive”. On the same count and under the same terms, the same measure for `COc1ccc(NC(=O)CN(C)S(=O)(=O)c2ccccc2)cc1OC`: “inactive”; for `Cn1c(=O)c2[nH]c(NCC3CCCO3)nc2n(-c2ccccc2)c1=O` (centres undefined): 11 nM (active). Turning to `Cc1nc(C)c(C(=O)Nc2ccc(C)c(F)c2)o1`, the max dye-equivalent concentration result is “inactive”. The same measure, in the same setting: the same measure for `COc1cc(C2C(C(=O)c3ccc(C)o3)=C(O)C(=O)N2Cc2cccnc2)ccc1O` (centres undefined): “inactive”; for `CCOc1cc(NC(=O)c2ccco2)c(OCC)cc1NC(=O)COc1ccccc1`: 78 nM (active); for `O=C(Nc1ccon1)c1cccc(Cl)c1`: “inactive”. Same read-out and setting: the same measure for `COc1ccc(COC(=O)c2n[nH]c3ccccc23)cc1F`: “inactive”; for `Cn1cccc1C(=O)N1CCC2(CC1)CN(c1cccc(-c3ccccc3)c1)C2`: “inactive”.

For `CC(C)C[C@H](NC(=O)[C@@H]1O[C@H]1C(=O)O)C(=O)NCCCCN=C(N)N`, the max dye-equivalent concentration result was “inactive”.

These data come from PubChem BioAssay AID590 (National Center for Advancing Translational Sciences (NCATS), 2007).
